Laboratory results as given in the supplement of paper PMC10105736.
Values without a mark were called inactive.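 The calls were made as follows: active = MAPPIT score above the 99th percentile of random reference set scores in the same batch; inactive = at or below it.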

Tests used:
Assay in all cases: MAPPIT interaction score (arbitrary units); higher = stronger binary interaction signal, active = hit call of the paper
[1] = biological target: PolZ2; conditions: MAPPIT configuration: N-N; pair source set: Finley_Y2H
[2] = biological target: Pis; conditions: MAPPIT configuration: N-N; pair source set: DPIM
[3] = biological target: Pu; conditions: MAPPIT configuration: N-C; pair source set: screen_4
[4] = biological target: Prosalpha2; conditions: pair source set: Lit-BM-16
[5] = biological target: Prosalpha4; conditions: MAPPIT configuration: N-N; pair source set: Lit-BM-16
[6] = biological target: Prosbeta7; conditions: pair source set: Lit-BM-16
[7] = biological target: Psi; conditions: MAPPIT configuration: N-N; pair source set: Lit-BM-16
[8] = biological target: Prosbeta2; conditions: MAPPIT configuration: N-N; pair source set: Lit-BM-16
[9] = biological target: Prosbeta3; conditions: MAPPIT configuration: N-C; pair source set: Lit-BM-16
[10] = biological target: Prp3; conditions: MAPPIT configuration: N-N
[11] = biological target: Pgd; conditions: pair source set: RRS
[12] = biological target: Rpt2; conditions: MAPPIT configuration: N-N
[13] = biological target: Rpt4; conditions: MAPPIT configuration: N-N; pair source set: Lit-BM-16
[14] = biological target: Pten; conditions: MAPPIT configuration: N-N; pair source set: DPIM
[15] = biological target: Ptp61F; conditions: MAPPIT configuration: N-N; pair source set: Lit-BS-16
[16] = biological target: REPTOR-BP; conditions: MAPPIT configuration: N-N; pair source set: Curagen_high_conf
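Also: HEK293T cells with Epo stimulation, STAT-responsive firefly luciferase reporter, fold induction versus unstimulated cells divided by the larger fold induction of two negative controls lacking either bait or prey.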

B1: rtp (protein)
chain: MAMDDYDDDMSSVGVTTARIENQHQQHPHQQGQHGHHQQGQGQSQYSAGAVKVGGWRYEDASRYIGEWNQRGQKHGIGHLQFADGTRYDGQFQEGLSQGVGCLWFADGAKYEGEFHQGWFHGNGIFWRADGMKYEGEFRGGKIWGLGLLTFQDFTHGFPRNEGFFQDCRFMRRRRCPEVVQRAQKCALMARSQCEHPY
MAPPIT interaction score [1]: 0.217

B2: CG7601 (protein)
chain: MKVQDMDKCAPSSDWNVLYWVLGTVLMPVALPLAIINIWQRFQAQKFRNQLPGKVVLITGASSGLGESLAHVFYRAGCRVILAARRTQELERVKKDLLALDVDPAYPPTVLPLDLAELNSIPEFVTRVLAVYNQVDILINNGGISVRADVASTAVDVDLKVMVVNYFGSVALTKALLPSMVKRGSGHICFISSVQGKFAIPQRAAYSASKHAMQAFADSLRAEVANKNINVSCVSPGYIRTQLSLNALTGSGSSYGKVDETTAKGMSPDKLAERILQCILRKEPDIIVSDVQAKIAYYLRHLCPSLYFWIMAKRAVKLENAEKKST
MAPPIT interaction score [2]: 0.037

B3: Pu (protein)
chain: MSFTRQLSEMSASELNDAIDDTNFPQAHILSRGRNNSVCSTSSTSGTSSLADRQQNQAEEATAIAGTPVEEVAPAPALVPLAGNQRPRLILKTNGSSPDSDGTQPKTPLTPRTSTTPGHEKCTFHHDLELDHKPPTREALLPDMARSYRLLLGGLGENPDRQGLIKTPERAAKAMLYFTKGYDQSLEDVLNGAVFDEDHDEMVVVKDIEMFSMCEHHLVPFYGKVSIGYLPCNKILGLSKLARIVEIFSRRLQVQERLTKQIAVAVTQAVQPAGVAVVVEGVHMCMVMRGVQKINSKTVTSTMLGVFRDDPKTREEFLNLVNSK
MAPPIT interaction score [3]: 5.06 (active)

B4: Prosbeta3 (protein)
chain: MSILAYNGGCVVAMRGKDCVAIATDHRFGIQAQTISTDFKKVFHIGPRMFLGLTGLQTDILTVRDRLMFRKNLYETRENREMCPKPFSAMMSSFLYEHRFGPYFIEPVVAGLDPKTMEPFICNMDLIGCPNAPDDFVVAGTCAEQLYGMCETLWKPDLEPDQLFEVIAQSIVNAFDRDAMSGWGATVYIIEKDKITERTLKTRMD
MAPPIT interaction score ([4]; MAPPIT configuration: N-N): 1.33 | MAPPIT interaction score [5]: -0.232 | MAPPIT interaction score ([6]; MAPPIT configuration: N-C): 0.398 | MAPPIT interaction score ([6]; MAPPIT configuration: N-N): 0.197

B5: snRNP-U1-70K (protein)
chain: MTQYLPPNLLALFAAREPIPFMPPVDKLPHEKKSRGYLGVAKFMADFEDPKDTPLPKTVETRQERLERRRREKAEQVAYKLEREIALWDPTEIKNATEDPFRTLFIARINYDTSESKLRREFEFYGPIKKIVLIHDQESGKPKGYAFIEYEHERDMHAAYKHADGKKIDSKRVLVDVERARTVKGWLPRRLGGGLGGTRRGGNDVNIKHSGREDNERERERYRLEREREDREGPGRGGGSNGLDARPGRGFGAERRRSRSRERRDRERDRGRGAVASNGRSRSRSRERRKRRAGSRERYDEFDRRDRRDRERERDRDREREKKKKRSKSRERESSRERRERKRERRDRERGTGSGGDVKERKPDFRDMDVIKIKEEPVDDGYPTFDYQNATIKREIDDEDEEKYRPPPAHHNMFSVPPPPILGRGNASTNPNPDNGQQSSGDPSWWRQ
MAPPIT interaction score [7]: 0.25

B6: Prosbeta4 (protein)
chain: MLNNYNSLAQPMWQNGPAPGEFYNFTGGQTPVQQLPRELTTMGPYGTKHSTASSTTGTSVLGIRYDSGVMLAADTLVSYGSMARYQNIERVFKVNKNILLGGSGDFADIQSIKRNIDQKMIEDQCCDDNIEMKPKSLASWMTRVLYNRRSRMNPLYIDVVVGGVDNEGTPYLANVDLRGRSYEDYVVATGFARHLAVPLVREKKPKDRDFTAVEASELIRTCMEVLYYRDTRNISQYTVGVCSVNGCGVEGPFQVNENWTFAETIKGY
MAPPIT interaction score [8]: 2.07

B7: Prosalpha4 (protein)
chain: MSSRYDRAVTIFSPDGHLLQVEYAQEAVRKGSTAVGVRGANCVVLGVEKKSVAQLQEDRKVRKICMLDNHVVMAFAGLTADARIMINRAQVECQSHRLNVEDPVTLEYITRFIAQLKQKYTQSNGRRPFGISCLIGGFDADGSAHLFQTEPSGIFYEYKANATGRSAKVVREFFEKSYREEEVANEHGAVKLAIRALLEVAQSGQNNLEVAIMENGKPLKMLDTDVITDYVKIIEKEKEEELEKKKQKK
MAPPIT interaction score [9]: 1.51

B8: Mettl14 (protein)
chain: MSDVLKSSQERSRKRRLLLAQTLGLSSVDDLKKALGNAEDINSSRQLNSGGQREEEDGGASSSKKTPNEIIYRDSSTFLKGTQSSNPHNDYCQHFVDTGQRPQNFIRDVGLADRFEEYPKLRELIKLKDKLIQDTASAPMYLKADLKSLDVKTLGAKFDVILIEPPLEEYARAAPSVATVGGAPRVFWNWDDILNLDVGEIAAHRSFVFLWCGSSEGLDMGRNCLKKWGFRRCEDICWIRTNINKPGHSKQLEPKAVFQRTKEHCLMGIKGTVRRSTDGDFIHANVDIDLIISEEEEFGSFEKPIEIFHIIEHFCLGRRRLHLFGRDSSIRPGWLTVGPELTNSNFNSELYQTYFAEAPATGCTSRIELLRPKSPPPNSKVLRGRGRGFPRGRGRPR
MAPPIT interaction score ([10]; pair source set: Curagen_high_conf): 1.8

B9: up (protein)
chain: MSDDEEYTSSEEEEVVEETREETKPPQTPAEGEGDPEFIKRQDQKRSDLDDQLKEYITEWRKQRSKEEDELKKLKEKQAKRKVTRAEEEQKMAQRKKEEEERRVREAEEKKQREIEEKRMRLEEAEKKRQAMLQAMKDKDKKGPNFTIAKKDAGVLGLSSAAMERNKTKEQLEEEKKISLSFRIKPLAIEGFGEAKLREKAQELWELIVKLETEKYDLEERQKRQDYDLKELKERQKQQLRHKALKKGLDPEALTGKYPPKIQVASKYERRVDTRSYDDKKKLFEGGWDEISKDSNEKIWNEKKEQYTGRQKSKLPKWFGERPGKKAGEPETPEGEEDAKADEDIVEDDEEVEEEVVEEEDEEAEEDEEEEEEEEEEEEEEEEEEEEEEEEEEEEEE
MAPPIT interaction score ([11]; MAPPIT configuration: N-C): 1.18 | MAPPIT interaction score ([11]; MAPPIT configuration: N-N): 0.149

B10: Rpt6 (protein)
chain: MTVTNRMEIESAYHKGEGFRSYYIQKIEELQLVVAEKHQNLRRLQAQRNELNAKVRMLREELQLLQEQGSYVGEVVKPMDKKKVLVKVHPEGKFVVDLDKNIDINDVTPNCRVALRNESYTLHKILPNKVDPLVSLMMVEKVPDSTYEMVGGLDKQIKEIKEVIELPVKHPELFDALGIAQPKGVLLYGPPGTGKTLLARAVAHHTECTFIRVSGSELVQKFIGEGSRMVRELFVMAREHAPSIIFMDEIDSIGSSRIESGSGGDSEVQRTMLELLNQLDGFEATKNIKVIMATNRIDILDPALLRPGRIDRKIEFPPPNEEARLDILKIHSRKMNLTRGINLRKIAELMPGASGAEVKGVCTEAGMYALRERRVHVTQEDFEMAVAKVMQKDSEKNMSIKKLWK
MAPPIT interaction score ([4]; MAPPIT configuration: N-C): 1.08 | MAPPIT interaction score ([4]; MAPPIT configuration: N-N): 1.52 | MAPPIT interaction score ([12]; pair source set: Finley_Y2H): 2.59 | MAPPIT interaction score ([12]; pair source set: Lit-BM-16): 2.59 | MAPPIT interaction score [13]: -0.794

B11: mTerf3 (protein)
chain: MFCSALRNILRNSQNAAKNATITSQIRNLRGQQSVHHEVEVLTSPGITTKQNDKKTEPAECEGSKEVALDFRNREAHVPSFNLAAYVNNSSTLQQFLSLGVDLHSIERRKGLGDFVLKLDFEKNVKPYITFLVDQGVSPDDFGRMFTKNPLLFKEDLDDLQTRVNYLKSKRFSDEARQRILTQNPYWLMFSTRRVDRRLGYFQKEFKLSGHDLRLLATREPNAITYNMEHLRKSVFTLKEEMGFNAKELSDLVVRKPRLLMIPPDDLVERFSYIHQDMGLPHAQIVQCPELLASREFRLRERHEFLKLLGRAQYDPQKDLYISPKTIVEGNNFYFVRNVAKSDLETFDLFLKTR
MAPPIT interaction score [14]: -0.325

B12: CG4709 (protein)
chain: MEEYEAQLLVVEQALENAADDAQRQDLLALKNNLQELLALTRESGDEAPIDELPQQGDNLDDELQRLKSELNDLEAAGSSQTALDEERQLADLRTKYTAMVGEKCSAPHEHSWGTCYHNALICGVDDEVVMNSEGVLDARLRVLFTNPTHREMLPCSYYLEGECRFDEAKCRFSHGALVTGSSIRKYNPPDFHKLSRSRPVFALLPDRLWHRGRVLCVNFVEQICRVRLDGQDHKERERDFKFEELYPLTTDQDEDDELSSEESNSSMNDNSSDEAESDMDDLEEARRARMVELSLFTFKPTERLGAWEEFTRGIGSKLMEKMGYIHGTGLGSDGRGIVTPVSAQILPQGRSLDACMELREAANGDKDYFSVERKLKRAQRRQRKADEKAYVRESQRVDVFTFLNDSVLGPGESTQQGEQVTKKAKTNELQQHSTKTLNVETVRIADEIRRKQRDMAKVKQSLDRNSGDAQLQKRLQVQMQSHKQELATLQAQERSLSKEQQTRKSKNKMFEF
MAPPIT interaction score ([10]; pair source set: Lit-BM-16): 2.3

B13: Cyp9f2 (protein)
chain: MLWEFFALFAIAAALFYRWASANNDFFKDRGIAYEKPVLYFGNMAGMFLRKRAMFDIVCDLYTKGGSKKFFGIFEQRQPLLMVRDPDLIKQITIKDFDHFINHRNVFATSSDDDPHDMSNLFGSSLFSMRDARWKDMRSTLSPAFTGSKMRQMFQLMNQVAKEAVDCLKQDDSRVQENELDMKDYCTRFTNDVIASTAFGLQVNSFKDRENTFYQMGKKLTTFTFLQSMKFMLFFALKGLNKILKVELFDRKSTQYFVRLVLDAMKYRQEHNIVRPDMINMLMEARGIIQTEKTKASAVREWSDRDIVAQCFVFFFAGFETSAVLMCFTAHELMENQDVQQRLYEEVQQVDQDLEGKELTYEAIMGMKYLDQVVNEVLRKWPAAIAVDRECNKDITFDVDGQKVEVKKGDVIWLPTCGFHRDPKYFENPMKFDPERFSDENKESIQPFTYFPFGLGQRNCIGSRFALLEAKAVIYYLLKDYRFAPAKKSCIPLELITSGFQLSPKGGFWIKLVQRN
MAPPIT interaction score [15]: -0.452

B14: REPTOR (protein)
chain: MTENQLYPMSSEFFDTGSNSSSNTLKYDLYSLGSTVVGAALPTLTINTGYGSSSSNNNNTNNNNNNSSSHSSSSNCSTSTTNTCNVMLSTTAITIPRSSNHNQIHHHPYQQSDLQTPRHHPSPLHTLPSMTHQQNQLQQQQQQQHHNQQQQLQQSHLALGELSDFGLDALDAASLSPTLLQDVSLSAVSPLSTTLYNGNTSGAGSSNGIGSGSGGYFTPDMSHSLSLNVVSEQVLLQEATTPNELLYEMTPNSNAMWSDISSAIIHTKHEPFSLDDDYIFPNDKAEIQAADLSDLNGGDFLDVIGNIEDFLPQTAVTQSVNFLLSPQAQGQDALVAPPMELLQQQQQNHQQLQVGSLPQLQTLLTLSQQQQSNSSSTSPYEIYHSTPQKPQQQQLSASFSPGSQASQSPLTPPPPPHANRPQYQMVKSRNMQELIKKGFPMSSPPERSILSQSAALSPGGSSGFGSSASGNSTTTSNQTSGSAVRKSFGYQSAVENSQLSRLSSSAPTHLGLEHIWMRREPRQHLLSTGSLAEAESFSSLSTGSVLSPDGIDFSQDDEDDNSSENSDNYDDCSSDNGLSEDEDETRTSTPNHLSSSKGKERFFWQYNVQAKGPKGKRLVFQSKLEDPHVLNEVTDPVFSPTCSVRGIKVYKHSGKARKGDGNDLTPNARKLHNIGKELDKLSRTINDMTPVSELPFNVRPKSRKEKNKLASRACRLKKKAQHEANKIKLFGLEIEHSEFNVKAVEISYNPSIFVL
MAPPIT interaction score [16]: 0.721
